Pf growth 96h = P. falciparum growth inhibition at 96 hours; Potency, µM (top dose mostly 28.7 µM), hits mostly inhibitors; P. falciparum luciferase reporter growth, 96 h; 320,000 compounds, 6.9% hits; AID 504834
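P. falciparum expressing integrated firefly luciferase grown in erythrocytes (2% hematocrit, 0.05% parasitemia final) with compounds for 96 hours at 37 C, 5% CO2. Growth inhibition read as loss of luminescence after adding luciferase detection reagent.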
Sm TGR inh = inhibitors of Schistosoma mansoni thioredoxin glutathione reductase; Potency, µM (highest dose often 114 µM), hits mostly inhibitors; 360,000 compounds, 3% hits; AID 485364; purified TGR, DTNB reduction, TNB absorbance 405 nm; note: nearly all actives have a fitted effect of over 60% in size
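Kinetic colorimetric format: TGR-catalysed, NADPH-driven DTNB reduction monitored via TNB absorbance. Enzyme dispensed at 20 nM; compound exposure 15 min at room temperature before reaction start.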
HCMV antiviral = blocks human cytomegalovirus replication. HFF cells, HCMV-luciferase reporter, 72 h; hits give low values. activity change, negative = inhibition, % at 57.5 µM. 410,000 compounds, 4.5% hits. AID 1259415; in the data active = activity change below about -60%; inconclusive = no clear call, values can overlap the other calls; inactive = above about -39%
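Compounds were evaluated in HFFs infected with an HCMV luciferase reporter virus (MOI 1 PFU/cell). Luciferase in lysates collected 72 h post infection served as the replication measure.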
Pf growth 48h = inhibits P. falciparum growth in the first generation, 48 h; P. falciparum luciferase growth in erythrocytes, 48 h; Potency, µM (highest dose often 28.7 µM), hits mostly inhibitors; 310,000 compounds, 5.9% hits
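Parasite viability was followed by luminescence of a genomically integrated firefly luciferase. Cultures held 0.1% parasitemia at 2% hematocrit (final), incubated under 5% CO2 at 37 C.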
Giardia FBPA inh = blocks Giardia fructose-bisphosphate aldolase activity; A8B2U2; purified Giardia FBPA; Potency, µM (titrated, usually from 59.6 µM), hits mostly inhibitors; 290,000 compounds, 0.71% hits; AID 2451; note: nearly all actives have a fitted effect of over 55% in size
Target sequence (A8B2U2 whole entry, looked up): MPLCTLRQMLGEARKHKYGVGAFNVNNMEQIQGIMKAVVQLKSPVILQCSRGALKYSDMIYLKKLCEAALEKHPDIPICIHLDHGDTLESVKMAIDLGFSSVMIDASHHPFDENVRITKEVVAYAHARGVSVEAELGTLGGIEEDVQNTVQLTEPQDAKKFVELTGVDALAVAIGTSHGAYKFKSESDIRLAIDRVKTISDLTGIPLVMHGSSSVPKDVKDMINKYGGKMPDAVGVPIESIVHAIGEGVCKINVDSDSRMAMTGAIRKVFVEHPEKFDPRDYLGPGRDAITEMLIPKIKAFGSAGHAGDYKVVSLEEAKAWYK
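40 nM FBPA preincubated 10 min at RT with compound (up to 57.5 uM final), then substrate plus GAPDH/TPI/NAD/arsenate coupling and diaphorase/resazurin added. Fluorescence read after 20 min at RT, 525/598 nm.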
A number is an active result; i = inactive; ? = inconclusive; nt = no result given. In the library only some 14% were active in any assay of this set; here they are far more common. Unless noted, calls come from the whole dose curve; as a rule, active = well fitted curve in the direction sought with a large enough effect; inconclusive = small, poorly fitted or top-dose-only effect, or another doubt; inactive = no such curve, though single readings can be large; an effect the other way counts as inactive or inconclusive.

SMILES	Pf growth 96h	Sm TGR inh	HCMV antiviral	Pf growth 48h	Giardia FBPA inh
c1ccc2c(NCCc3c[nH]c4ccccc34)c3ccccc3nc2c1	3.3µM	i	?	0.59µM	i
Cc1ccc(CS(=O)(=O)Cc2ccc(C(=O)N3CCC4(CC3)OCCO4)o2)cc1	i	45µM	i	i	i
CCc1ccc(/C=N/Nc2nn[nH]n2)cc1	i	i	i	i	?
COc1cccc(-n2c(C)nc3ccccc3c2=O)c1	nt	i	i	i	i
CCOc1ccc(N(CC(=O)N2CCN(C(=O)CN(c3ccc(OCC)cc3)S(C)(=O)=O)CC2)S(C)(=O)=O)cc1	?	i	i	?	i
CCOC(=O)c1nn(-c2ccc(Cl)cc2)c2nc(-c3ccc(C)cc3)c(C#N)c(=O)n12	nt	i	i	9.28µM	i
CCc1ccccc1NC(=O)c1cccc(N2C(=O)C3C4CCC(C4)C3C2=O)c1 (stereo not drawn)	i	i	i	i	i
Cc1cc(=O)[nH]c2c(C)cc(S(=O)(=O)N3CCCCC3)cc12	13.1µM	i	i	i	nt
C/C(=N\Nc1ccc(F)cc1F)c1ccccc1O	i	i	-68.9	i	i
COc1ccc(-n2c(Cc3cccn3C)nnc2SCC(=O)Nc2ccc(C(C)=O)cc2)cc1	0.47µM	?	i	nt	i
CCOC(=O)c1cc(-c2ccncc2)nc2c1c(C)nn2-c1ccccn1	13µM	i	i	5.9µM	i
Cc1oc2ccc(Br)cc2c(=O)c1-c1nn[nH]n1	i	nt	i	i	i
CN(C)c1ncc2nc(-c3ccc(Cl)cc3)c(=O)n(C[C@H]3CCCO3)c2n1	nt	nt	nt	nt	i
CCOC(=O)Cn1c(N2CCOCC2)nc2c1c(=O)[nH]c(=O)n2C	12µM	i	i	i	i
O=C(O)c1cc(-c2ccccc2)n(-c2ccc(Cl)cc2Cl)n1	i	i	i	nt	i
Cc1cc(/C=C2/C(=N)N3C(=NC2=O)SN=C3S(C)(=O)=O)c(C)n1-c1ccc(F)cc1	i	i	i	?	i
O=c1c(C(c2ccc(O)cc2)c2c(O)nc3n(c2=O)CCCS3)c(O)nc2n1CCCS2	?	56.2µM	i	2.94µM	i
Cc1cc(N)ccc1NC(=O)CN1CCCC1	?	i	i	i	?
Cc1ccc(O)c(NC(=O)c2cc([N+](=O)[O-])ccc2Cl)c1	i	nt	i	9.3µM	i
Cn1c(-c2c(N)n(C3CCCC3)c3nc4ccccc4nc23)nc2ccccc21	8.3µM	i	?	12µM	i
COc1ccc(C(=O)c2ccc(N(C)C)cc2)c2ccccc12	i	i	-77	i	i
CCOc1ccc2[nH]c(=O)c(CN(Cc3cccs3)Cc3nnnn3C(C)(C)CC)cc2c1	i	i	?	8.28µM	i
COC(=O)C(Cc1cccc(C)n1)(c1ccccc1)c1ccccc1	?	i	i	9.3µM	i
COCCNC(=O)c1cnc2sc(N3CCCCC3)nn2c1=O	nt	i	i	nt	nt
CCOC(=O)C1=C(N)OC2=C(C(=O)CC(C)(C)C2)C1c1ccc(CC)s1 (stereo not drawn)	4.15µM	i	?	i	i
SMILES	Pf growth 96h	Sm TGR inh	HCMV antiviral	Pf growth 48h	Giardia FBPA inh
COc1ccccc1NC(=O)/C(=C/c1cccc([N+](=O)[O-])c1)c1ccccc1	i	i	?	?	i
O=C(NCCC1=CCCCC1)c1cc(S(=O)(=O)N2CCOCC2)c(Cl)cc1Cl	i	i	i	?	nt
CC(C)=NOC(=O)c1c(C)noc1-c1snnc1C	1.85µM	i	i	1.65µM	i
O=c1c2cc(Cl)ccc2[nH]c(=S)n1Cc1cccs1	13µM	i	i	i	i
Cc1nc2cc(N3CCCCC3)c(NC(=O)c3ccncc3)cc2c(=O)n1Cc1ccc(Cl)cc1	?	i	nt	nt	i
CCC(C)NC(=O)CCc1nnc2ccc(N3CCC(C)CC3)nn12 (stereo not drawn)	i	i	-60.5	i	i
CCOC(=O)c1c(C)[nH]c(CCC(=O)Nc2ccccc2OCC)c1C	nt	i	?	nt	nt
COc1ccc(NC(=S)NCCCCCC(=O)C[N+](=O)[O-])cc1	?	20µM	i	?	i
